# Reference: PubChem BioAssay (NCATS)
# Records with an inconclusive call do not appear. Entries that show only a call come without a potency. Active and inactive are the calls of the source. The call rests on the fitted dose curve; in most records, active means well fitted cell-killing curve with a large enough effect; inconclusive means small, poorly fitted or top-dose-only effect, or effect the other way; inactive means no such curve, though single readings can be large or run the other way.
# Test: Quantitative High-Throughput drug screen in 47 multiple myeloma cell lines against the NCATS MIPE library collection: KMS34_JCRB cell viability assay (AID 1918985); further: nearly all actives have a fitted effect of over 40% in size
# Conditions: KMS34 myeloma viability, CellTiter-Glo ATP luminescence, 48 h; series mostly up to 45.8 µM
# Procedure, shortened: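 Plated at 500 cells per well, myeloma lines received MIPE 4.0 compounds by pin tool. Following 48 h culture at 37 °C, CellTiter-Glo luminescence gave viability relative to DMSO and media-only controls.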
# Potency means the concentration at half of the fitted maximal effect.
row,SMILES,Potency
1,NC[C@H](O)c1ccc(O)c(O)c1,inactive
2,Cc1cc([C@@H](C)Nc2ccccc2C(=O)O)c2nc(N3CCOCC3)cc(=O)n2c1,2.7 µM (active)
3,Cc1cc2c(C(C)C)c(O)c(O)c(C=O)c2c(O)c1-c1c(C)cc2c(C(C)C)c(O)c(O)c(C=O)c2c1O,11.8 µM (active)
4,CN(C)c1ccc(C2Nc3ccc4ccccc4c3C3=C2C(=O)CC(C)(C)C3)cc1Br (stereo unspecified),inactive
5,COc1nc(-c2ccc3c(c2)OCO3)n(-c2ccc(NC(=O)CSc3ccccc3)cc2)n1,inactive
6,COc1cc2c(cc1OC)CN(CCc1ccc(NC(=O)c3cccc4c(=O)c5cccc(OC)c5[nH]c34)cc1)CC2,inactive
7,COc1ccc(-c2ccc3c(N4CCOC[C@H]4C)nc(N4CCOC[C@H]4C)nc3n2)cc1CO,0.0209 µM (active)
8,Cc1cc(SCc2sc(-c3ccc(C(F)(F)F)cc3)nc2C)ccc1OCC(=O)O,inactive
9,CCC(=O)N[C@H]1CC[C@H](C(=O)N(C)c2ccc(-c3nc4ccccc4o3)cc2)C1,inactive
10,CCCCCCCc1ccc(CCc2cccc(O)c2C(=O)O)cc1,inactive
11,CC[C@@H](C)[C@H](NC(=O)[C@H](CC1CCCCC1)NC(=O)c1ccno1)C(=O)N1CCC2(CCc3ccccc32)CC1,7.43 µM (active)
